# Screening data: PubChem BioAssay, National Center for Advancing Translational Sciences (NCATS)
# BAZ2B inh = inhibitors of human BAZ2B bromodomain. 4.4% of 360,000 active. Potency, µM (highest dose often 114 µM), hits mostly inhibitors. AlphaScreen BAZ2B-H3K14Ac peptide displacement; also: nearly all actives have a fitted effect of over 60% in size
#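 Protein-peptide AlphaScreen: BAZ2B 50 nM, b-H3K14Ac 50 nM, 1x PBS pH 7.4 + 0.01% Tween-20. Preincubation 30 min RT; cpd 30 min RT (top 110 uM); beads 20 min RT, light-protected.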
# JMJD2A Tudor = JMJD2A Tudor domain (human) inhibition; O75164; AlphaScreen JMJD2A-Tudor / H3K4me3 peptide binding; Potency, µM (top dose mostly 114 µM), actives largely listed as inhibitors; 4.4% of 390,000 active; AID 504339; also: nearly all actives have a fitted effect of over 50% in size
# Sfp PPTase inh = Sfp phosphopantetheinyl transferase inhibition | Biochemical Sfp PPTase activity, qHTS | Potency, µM, most hits filed as inhibitors | 3.5% of 310,000 active;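 also: the enzyme is Sfp with the accession as filed and its product quenches rhodamine fluorescence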
#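 Reaction rates are the 30-min fluorescence difference (ex 525, em 598 nm) in wells containing 15 nM Sfp, 5 uM rhodamine-CoA and 12.5 uM BHQ-2-YbbR at pH 7.6 with 10 mM MgCl2.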
# PLK1 PBD inh = inhibitors of human PLK1 polo-box domain binding. Plk1 PBD binding of FITC phosphopeptide, fluorescence polarization. P53350. 2.8% of 360,000 active. Potency, µM, most hits filed as inhibitors. AID 720504; also: series mostly up to about 57 µM; nearly all actives have a fitted effect of over 65% in size
# G9a block = inhibitors of human histone lysine methyltransferase G9a | 8.8% of 350,000 active | Potency, µM (top dose mostly 102 µM), usual class: inhibitors | Q96KQ7 | G9a H3K9 monomethylation, AlphaScreen, 2 h; also: nearly all actives have a fitted effect of over 75% in size
# Target sequence (Q96KQ7 913-1193 limits assumed): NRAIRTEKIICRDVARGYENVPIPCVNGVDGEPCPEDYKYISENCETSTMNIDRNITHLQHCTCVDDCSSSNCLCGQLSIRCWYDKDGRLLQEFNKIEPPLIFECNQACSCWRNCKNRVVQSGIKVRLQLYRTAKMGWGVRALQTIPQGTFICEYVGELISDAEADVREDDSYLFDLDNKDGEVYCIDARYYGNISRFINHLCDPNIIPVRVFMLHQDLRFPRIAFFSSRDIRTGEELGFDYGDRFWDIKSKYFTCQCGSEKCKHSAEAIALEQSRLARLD
#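 AlphaScreen read-out: biotin-H3K9 peptide (500 nM) methylation by 20 nM enzyme with 20 uM SAM, 2 h at room temperature after 15 min compound preincubation; anti-monomethyl H3K9 antibody plus donor/acceptor beads, 10 min dark.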
# HP1b binding inh = HP1-beta chromodomain-methylated histone interaction inhibition; P83916; AlphaScreen HP1-beta / biotin-H3K9me3 peptide binding; Potency, µM (titrated, usually from 114 µM), hits mostly inhibitors; 0.56% of 390,000 active; AID 540317; also: nearly all actives have a fitted effect of over 70% in size
# Target sequence (P83916 whole entry, looked up): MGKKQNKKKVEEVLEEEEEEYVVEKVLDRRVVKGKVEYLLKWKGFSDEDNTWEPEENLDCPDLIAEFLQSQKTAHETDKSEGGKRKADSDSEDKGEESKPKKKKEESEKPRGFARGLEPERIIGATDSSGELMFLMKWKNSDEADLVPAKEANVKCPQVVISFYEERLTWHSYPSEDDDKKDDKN
#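 AlphaScreen: HP1-beta (50 nM) preformed 30 min with biotin-H3(1-18)K9me3 peptide (50 nM) in PBS pH 7.4, 0.01% Tween-20. Compound added for 30 min at RT, then streptavidin donor/nickel chelate acceptor beads (10 ug/mL) for 30 min.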
# A number is an active result; n = inactive; u = inconclusive; x = not tested or not shown; ! = repeats disagree; [ ] = another dose, or the depositor's remark. Only some compounds are listed: those with a hit (about 12% of all), similar ones and a draw of the others. Calls follow the shape of the dose curve; as a rule, active = well fitted curve in the direction sought with a large enough effect; inconclusive = small, poorly fitted or top-dose-only effect, or another doubt; inactive = no such curve, though single readings can be large; an effect the other way counts as inactive or inconclusive.
SMILES,BAZ2B inh,JMJD2A Tudor,Sfp PPTase inh,PLK1 PBD inh,G9a block,HP1b binding inh
COc1ccccc1CCNC(=O)C(=O)NCC1OCCCN1S(=O)(=O)c1ccc(F)cc1C (stereo not drawn),n,n,n,n,n,n
Cc1ccc(S(=O)(=O)Nc2ccc(-c3ccc(N4CCCCCC4)nn3)cc2)cc1C,n,n,x,x,n,n
COc1ccccc1C(=O)N1CCC(c2c[nH]c3ccccc23)(c2c[nH]c3ccccc23)CC1,n,n,x,x,n,n
CCOc1ccc(NC(=O)COC(=O)Cc2ccc(S(=O)(=O)N3CCOCC3)s2)cc1,u,n,n,n,39.8µM,n
COc1cc2nc(=S)n(CCCN3CCOCC3)c(N)c2cc1OC,n,n,50µM,n,u,n
Cn1nnnc1SCc1csc(Nc2ccccc2)n1,n,n,50.1µM,n,u,n
Cc1ccc(-c2nnc3ccc(SCC(=O)c4ccccc4)nn23)cc1,x,n,x,x,x,n
N#CC1=C(N)NC(=S)C(C(N)=O)C1c1ccc([N+](=O)[O-])cc1 (stereo not drawn),n,89µM,1µM,27µM,x,n
CCN1CCN(Cc2ccc(NC(=O)c3ccc(C)c(/C=C/c4cnc(Nc5cc(N6CCNCC6)nc(C)n5)cn4)c3)cc2C(F)(F)F)CC1,u,79µM,56µM,n,28µM,u
Cc1nc2sc(C(N)=O)c(N)c2c2c1CCCC2,n,n,79µM,n,u,n
COc1cnc(-c2ccccn2)nc1Oc1ccc(Cl)c2ccccc12,n,n,n,n,n,n
Cc1ccc(O)c(N=Cc2cccs2)c1,n,n,n,n,n,n
CC(C)C[C@@H](CC(=O)N[C@@H](CCCN)CC(=O)N[C@@H]1CCCC[C@H]1C(=O)N[C@H](CC(=O)N[C@@H](CCC(=O)O)CC(=O)O)Cc1c[nH]c2ccccc12)NC(=O)[C@@H]1CCCC[C@H]1N,x,x,n,x,x,x
c1ccc2c(c1)CCN2CCN1CCc2ccccc21,u,n,n,n,3.55µM,n
CC1(C)Cc2c(c(N3CCOCC3)nc3snc(Br)c23)CO1,n,u,45µM,n,u,n
N=c1c2c(ncn1Cc1ccco1)Oc1ccc3ccccc3c1C2c1ccccc1 (stereo not drawn),45µM,u,22µM,n,u,u
Cc1ccc(NC(=O)c2ccc([N+](=O)[O-])o2)c(C)c1,n,n,n,n,n,n
Clc1cccc(-c2ccc(C=Nc3ccc(N4CCOCC4)cc3)o2)c1,31.6µM,u,n,n,3.16µM,u
O=C(CSc1nnc(-c2ccccn2)n1Cc1ccco1)c1ccc(-c2ccccc2)cc1,n,n,n,n,45µM,n
O=C(N/N=C/c1ccc([N+](=O)[O-])cc1)c1cccs1,n,n,n,n,50.1µM,n
O=C(CSc1ncccn1)Nc1ncc(C(F)(F)F)cc1Cl,n,n,u,n,20µM,n
CCCCC(C=O)NC(=O)C(CC(C)C)NC(=O)OCc1ccccc1 (stereo not drawn),x,x,n,x,x,x
Cc1ccc(N2C(=O)C3C4C=CC(CNC(=S)N5CCN(c6cccc(C)c6)C(C)C5)(O4)C3C2=O)cc1 (stereo not drawn),n,18µM,20µM,n,2µM,25µM
Cc1cccc(NC(=O)NCCOCCn2c(=O)oc3ccccc32)c1C,n,n,x,x,n,n
O=C(CN(C(=O)C1COc2ccccc2O1)c1ccccc1)NCC1CCCO1 (stereo not drawn),n,n,n,n,n,n
SMILES,BAZ2B inh,JMJD2A Tudor,Sfp PPTase inh,PLK1 PBD inh,G9a block,HP1b binding inh
COCCNC(=O)c1ccccc1NC(=O)c1ccccc1SC,n,n,56.2µM,n,4.47µM,n
COc1ccccc1NC(=O)c1ccc2nsnc2c1,n,12.6µM,n,n,n,n
COc1ccc(OC)c(C2C(C(=O)c3sc(C)nc3C)=C(O)C(=O)N2CCN2CCOCC2)c1 (stereo not drawn),n,n,n,n,45µM,n
CCS(=O)(=O)c1oc(-c2ccc(F)cc2)nc1S(=O)(=O)c1ccccc1,n,n,x,x,u,n
Nc1ncnc(Sc2ncccn2)c1[N+](=O)[O-],79µM,n,35µM,u,u,n
Cc1ccc(NC(=O)CN2C(=O)CSc3ccc(S(=O)(=O)N4CCCC4)cc32)c(C)c1,u,n,x,x,n,n
Cc1cc(C)c(NC(=O)CCCN2C(=O)COc3ccc(C)cc32)c(C)c1,n,n,x,x,n,n
COc1ccc(CNC(=O)CSc2nc(-c3ccc(OC)c(OC)c3)cc(C(F)(F)F)n2)cc1,u,n,x,x,n,n
CC[C@H](Cc1c(I)cc(I)c(N)c1I)C(=O)O,x,x,n,x,n[21.5 µM],x
CCN1C(=O)[C@H]2[C@H]3[C@H](O)[C@H](O)C/C(=N/NC(=O)OCc4ccc(OC)cc4)[C@@H]3CC[C@@H]2C1=O,x,x,n,x,x,x
Cc1ccc(NC(=O)c2cccs2)cc1,n,n,n,n,n[12.7 µM],n
CCOC(=O)c1c(N)sc(C(=O)OC)c1C,n,n,56µM,30µM,x,n
CC(=O)C1=C(C)OC(N)=C(C#N)C1c1cc2cccc(C)c2nc1Cl (stereo not drawn),n,n,n,n,u,n
NC(=O)CSc1nnc2ccc(-c3ccc(Cl)cc3)nn12,89µM,n,n,n,50µM,n
OCCN1CCN(CCOc2cccc(Cl)c2)CC1,u,u,n,n,x,n
Cc1ccc(C2(C)NC(=O)N(CC(=O)Nc3ccccc3N3CCCC3)C2=O)cc1 (stereo not drawn),50µM,u,x,n,40µM,n
CCOC(=O)c1ccccc1NC(=O)CSc1ccc(-c2ccccn2)nn1,2.8µM,16µM,n,n,x,n
COc1ccccc1NC(=S)NNC(=O)c1c(Cl)c(C)nn1C,n,n,n,n,25.1µM,n
CC1=C(C(=O)Nc2cccc(C(=O)NC3CCCCC3C)c2)SCCO1 (stereo not drawn),u,n,n,n,n,n
CCN1C(=NCCOC)N[C@@H](c2cccc(C(F)(F)F)c2)C(C(=O)OC)=C1C,u,16µM,n,n,x,n
CCOc1ccc(-n2nc3ccc(NC(=O)c4cccc(F)c4)cc3n2)cc1,n,n,x,x,n,n
O=C(O)c1cccnc1-c1ncccc1C(=O)O,n,u,u,n,56µM,n
Cc1ccc(NC(=O)Nc2c(C)n(C)n(-c3ccccc3)c2=O)cc1C,n,14µM,n,21µM,n,u
NC(=O)C[C@@H]1NC(=O)c2cc([N+](=O)[O-])cc(F)c2NCCCC[C@@H](C(N)=O)NC(=O)[C@H](CO)NC1=O,u,x,n,x,50.1µM,x
CN(C)c1ccc(C(=O)c2ccc(N(C)C)c(N)c2)cc1N,50.1µM,56.2µM,n,n,79.4µM,u
Cc1ccc2c(=O)c3cccc(CC(=O)O)c3oc2c1C,x,x,n,x,x,x
COC1=C/C(=C/c2c(N)n3nc(CC(=O)N4CCCCC4)sc3nc2=O)C=CC1=O,n,n,n,n,u,n
